The record followed here is PubChem BioAssay.

Results filed as inconclusive are left out. Calls of active or inactive are those of the source.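 The calls were made as follows, unless noted: active = binding below the plate cutoff, the plate median minus 3 SD, with a reading above zero; inconclusive = below the plate cutoff but reading exactly zero; inactive = the rest.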

The nature of assay [1]: yeast TOR pathway RPL19A-GFP modulators, primary screen, cell-based, S. cerevisiae, multiplex flow cytometry (AID 1862; in the data active = percent of DMSO control GFP below about 86%;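 also: lower values mimic rapamycin by blocking the RPL19A rise seen in DMSO cells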). The following applies: S. cerevisiae RPL19A-GFP strain, flow cytometry fluorescence, 3 h; at 10 µM; stronger effect = lower value. A general note: Flow cytometry measures light scatter and fluorescence of single cells or particles in a stream.
A short description of assay [2]: modulators of MEP2-GFP levels in yeast, primary screen, S. cerevisiae, multiplex flow cytometry (AID 1867;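 active = GFP response, as percent of the DMSO control, above the screen-wide mean plus 3 SD, about 139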;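 also: median GFP channel fluorescence of barcode-gated MEP2-GFP cells measured by flow cytometry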). The following applies: S. cerevisiae MEP2-GFP strain, 3 h, at 10 µM, stronger effect = higher value, 100% means same as DMSO wells.
Assay [3] in a line: modulators of CIT2-GFP expression in yeast, primary screen, S. cerevisiae, GFP fusion, multiplex flow cytometry (AID 1870;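 active = percent response above a set limit, the screen-wide mean plus 3 SD, cut at about 130% in these data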;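 also: barcoded CIT2-GFP strain pooled with four other GFP strains with rapamycin as positive control; median GFP fluorescence per well over plate mean of DMSO wells so 100% = DMSO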). The following applies: 3 h, at 10 µM, stronger effect = higher value.
Assay [4] can be described thus: modulators of LAP4-GFP expression in yeast, primary screen, S. cerevisiae, multiplex flow cytometry (AID 1873;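 active = GFP signal, as percent of the solvent control, above the screen mean plus 3 SD, about 149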). The conditions noted are these: 3 h, at 10 µM, stronger effect = higher value.
A short description of assay [5]: modulators of AGP1-GFP expression in yeast TOR pathway, primary screen, cell-based, multiplex flow cytometry, S. cerevisiae (AID 1887;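 active = GFP signal above the screen-wide mean plus 3 SD, that is over about 124.5% of the solvent control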;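 also: AGP1-GFP fusion strain of S. cerevisiae within a five-strain barcoded multiplex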). The conditions noted are these: 3 h, at 10 µM, stronger effect = higher value.
Assay [6] in a line: inhibitors of CD8+ T cell-vesicle binding, pilot screen, LFA-1/ICAM-1 modulator project, MLPCN validation set, flow cytometry (AID 2523;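 active = response below a set limit, under 55% cells CD8-positive and vesicle-bound, and CD8 cells' 90th-percentile brightness under 279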;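 as to vesicle binding response: mean PE anti-B7-1 fluorescence of CD8+ cells relative to row control; 100% = QL9-loaded vesicles with DMSO vehicle in the same plate row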). The conditions noted are these: 2C mouse CD8+ T cells, at 7 µM, stronger effect = lower value; double positive events: measured here: CD8+/vesicle+ event percentage.
Assay [7] concerns the target Integrin beta-1 (Homo sapiens) + Integrin alpha-4 (Homo sapiens) (UniProt P13612+P05556). In words: inhibition of HUTS-21 binding to VLA-4, pilot screen, VLA-4 allosteric modulator project, U937 cells, HUTS-21 mAb, flow cytometry, validation set (AID 2674;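 active = inhibition above 50%, about 3 SD of the validation set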;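 also: antibody binding induced by the VLA-4 ligand LDV present at three times its Kd; 0% = LDV ligand with antibody and no compound and 100% = antibody without LDV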). The following applies: HUTS-21 LIBS mAb binding, at 6.7 µM, stronger effect = higher value, binding induced by LDV ligand.
A short description of assay [8]: superoxide lowering in aged yeast cells, pilot screen, validation compound set (AID 2706;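 active = superoxide response below 65% of plate, a cut near 3 SD across the whole screen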;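 also: yeast exposed to compound for one week at 30 degrees C before staining; 100% = mean of all compound wells on the same plate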). The conditions noted are these: S. cerevisiae aging, superoxide DHE fluorescence; at 10 µM; stronger effect = lower value.
For assay [9], the target named is Beta-adrenergic receptor kinase 1 (Homo sapiens) (UniProt P25098). In words: GRK2 binders displacing RNA aptamer, biochemical, validation, human GRK2, bead flow cytometry (AID 488806;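 active = aptamer binding inhibition above 30%, about 3 SD of noise from non-fluorescent compounds; inactive = inhibition at or below 30%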). The conditions noted are these: bead-bound GRK2, FAM-aptamer displacement, at 10 µM, stronger effect = higher value.
The target in assay [10] is Beta-2 adrenergic receptor (Homo sapiens) (UniProt P07550). In words: beta2AR agonists driving receptor internalization, pilot screen, cell-based, FAP fluorogen, flow cytometry, validation set (AID 504459;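 active = percent response above 42, roughly 3 SD of non-fluorescent test compounds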;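 also: agonist-driven loss of surface beta2AR via internalization measured by FAP dye flow cytometry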). The conditions noted are these: Am2.2-beta2AR cells, FAP surface receptor flow cytometry; at 10 µM; stronger effect = higher value.
In assay [11] the target is AP-2 complex subunit beta (Homo sapiens) (UniProt P63010). In words: inhibitors of arrestin peptide binding to AP2, pilot screen, biochemical, validation set, GST-AP2 beads, flow cytometry (AID 504541;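 active = inhibition above 54%, about 3 SD of non-fluorescent compounds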;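 also: AP2 carries R879A mutation and is captured from E. coli lysate; bead-bound FITC arrestin peptide fluorescence measuring arrestin peptide binding to AP2; 0% = DMSO wells and 100% = excess unlabeled arrestin peptide control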). The conditions noted are these: FITC arrestin peptide, at 10 µM, stronger effect = higher value, AP2 beta2 appendage fragment, R879A mutant.
A short description of assay [12]: yeast V-ATPase proton transport modulators, S. cerevisiae, pHLuorin, HTS validation (AID 504600; in the data active = response above about 15%;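 also: plate controls were DMSO for no effect and reference compound for full effect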). The following applies: S. cerevisiae pHLuorin cytosolic pH, at 10 µM, stronger effect = higher value.
For assay [13], the system named is anti-desmoglein-3 scFv antibody binding to human DSG3. In words: inhibitors of anti-DSG3 scFv binding to DSG3, pilot screen, biochemical, validation compound set, bead-based, flow cytometry (AID 588368).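 Also: signal is the median channel fluorescence of bead-bound GFP antibody.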 The following applies: Protein G beads, DSG3-Fc, scFv-GFP binding, at 10 µM, stronger effect = lower value.
A short description of assay [14]: inhibitors of fungal efflux pumps CDR1, CDR2, MDR1, pilot screen, validation compound set, multiplex, phenotypic (AID 588506;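 active = efflux inhibition above 0.42, the validation set average plus 4 SD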;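 also: Nile Red retained in cells so higher fluorescence means more efflux inhibition; 0 = negative control wells and 1 = enniatin B 25 µM full block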). The following applies: S. cerevisiae pump-expressing triplex, Nile Red efflux flow cytometry; at 10 µM; stronger effect = higher value; the pumps come from Candida albicans.
The target of assay [15] is ATP-binding cassette sub-family B member 6 (Homo sapiens) (UniProt Q9NP58). In words: ABCB6 transporter inhibitors, pilot screen, K562-ABCB6 cells, flow cytometry, validation set (AID 588550;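 active = inhibition above the screen-wide mean plus 3 SD, about 51%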;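 also: 0% = DMSO wells and 100% = benzethonium chloride 70 µM positive control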). The following applies: K562-ABCB6 porphyrin accumulation, 1 h, at 10 µM, stronger effect = higher value.
Assay [16] can be described thus: promoters of myeloid differentiation in arrested cells, primary screen, cell-based, GFP/MAC1 double positive, flow cytometry, validation set (AID 588685;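 active = differentiation response of at least 50%, scaled between solvent and reference control, from cells with both markers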;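 also: compound exposure lasts four days before antibody staining and flow analysis; 0% = DMSO wells and 100% = 5 µM fulvestrant positive control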). The conditions noted are these: ER-HoxA9 marrow cells, stronger effect = higher value, normalized: vehicle 0, fulvestrant 100.

Integrin beta-1 (Homo sapiens) + Integrin alpha-4 (Homo sapiens), sequence (P05556 whole entry, looked up): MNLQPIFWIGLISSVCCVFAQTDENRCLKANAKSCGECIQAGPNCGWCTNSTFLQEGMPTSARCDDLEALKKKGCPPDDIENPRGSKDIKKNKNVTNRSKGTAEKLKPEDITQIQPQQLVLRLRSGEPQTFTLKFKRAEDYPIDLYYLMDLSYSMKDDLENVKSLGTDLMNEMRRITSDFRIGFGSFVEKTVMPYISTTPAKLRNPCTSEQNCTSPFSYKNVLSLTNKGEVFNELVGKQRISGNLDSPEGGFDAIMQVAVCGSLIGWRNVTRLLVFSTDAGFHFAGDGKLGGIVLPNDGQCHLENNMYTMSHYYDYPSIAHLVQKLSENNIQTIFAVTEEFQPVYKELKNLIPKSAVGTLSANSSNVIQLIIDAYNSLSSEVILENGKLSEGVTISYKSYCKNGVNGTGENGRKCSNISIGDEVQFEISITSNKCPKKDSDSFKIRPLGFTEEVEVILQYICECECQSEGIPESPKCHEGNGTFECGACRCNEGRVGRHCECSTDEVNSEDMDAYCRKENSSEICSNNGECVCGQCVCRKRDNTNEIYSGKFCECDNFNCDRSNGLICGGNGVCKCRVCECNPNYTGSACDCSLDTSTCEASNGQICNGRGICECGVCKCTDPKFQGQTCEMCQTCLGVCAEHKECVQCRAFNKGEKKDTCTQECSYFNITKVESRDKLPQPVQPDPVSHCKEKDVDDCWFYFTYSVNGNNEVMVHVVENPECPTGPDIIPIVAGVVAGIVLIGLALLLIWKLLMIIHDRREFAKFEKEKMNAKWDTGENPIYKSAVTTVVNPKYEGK
Integrin beta-1 (Homo sapiens) + Integrin alpha-4 (Homo sapiens), sequence (P13612 whole entry, looked up): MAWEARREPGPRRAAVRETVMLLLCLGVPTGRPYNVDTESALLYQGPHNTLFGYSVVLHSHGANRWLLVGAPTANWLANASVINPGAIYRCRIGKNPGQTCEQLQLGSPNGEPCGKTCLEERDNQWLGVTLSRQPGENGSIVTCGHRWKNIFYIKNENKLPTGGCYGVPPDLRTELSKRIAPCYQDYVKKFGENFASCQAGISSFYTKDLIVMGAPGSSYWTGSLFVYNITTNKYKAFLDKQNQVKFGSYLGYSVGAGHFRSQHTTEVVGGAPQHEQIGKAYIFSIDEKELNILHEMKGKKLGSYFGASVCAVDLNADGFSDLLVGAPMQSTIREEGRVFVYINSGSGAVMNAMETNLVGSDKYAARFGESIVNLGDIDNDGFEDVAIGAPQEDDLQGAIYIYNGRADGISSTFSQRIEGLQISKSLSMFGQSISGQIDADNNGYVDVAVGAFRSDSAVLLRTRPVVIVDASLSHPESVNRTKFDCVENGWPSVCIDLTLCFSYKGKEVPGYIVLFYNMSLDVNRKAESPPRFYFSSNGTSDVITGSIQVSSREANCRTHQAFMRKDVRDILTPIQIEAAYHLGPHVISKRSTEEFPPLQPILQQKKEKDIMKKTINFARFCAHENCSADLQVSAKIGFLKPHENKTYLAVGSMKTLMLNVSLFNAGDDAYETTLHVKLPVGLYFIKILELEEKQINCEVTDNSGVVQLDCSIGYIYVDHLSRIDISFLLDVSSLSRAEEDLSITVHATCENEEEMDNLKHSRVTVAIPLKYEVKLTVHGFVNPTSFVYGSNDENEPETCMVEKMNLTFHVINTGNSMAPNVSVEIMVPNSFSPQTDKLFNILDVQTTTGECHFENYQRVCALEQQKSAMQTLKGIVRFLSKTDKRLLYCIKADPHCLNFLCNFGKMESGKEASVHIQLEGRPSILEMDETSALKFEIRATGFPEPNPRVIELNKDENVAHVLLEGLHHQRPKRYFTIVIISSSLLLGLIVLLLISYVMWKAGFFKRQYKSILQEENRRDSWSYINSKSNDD
AP-2 complex subunit beta (Homo sapiens), sequence (P63010 whole entry, looked up, the tested form may be a part, one chain of several): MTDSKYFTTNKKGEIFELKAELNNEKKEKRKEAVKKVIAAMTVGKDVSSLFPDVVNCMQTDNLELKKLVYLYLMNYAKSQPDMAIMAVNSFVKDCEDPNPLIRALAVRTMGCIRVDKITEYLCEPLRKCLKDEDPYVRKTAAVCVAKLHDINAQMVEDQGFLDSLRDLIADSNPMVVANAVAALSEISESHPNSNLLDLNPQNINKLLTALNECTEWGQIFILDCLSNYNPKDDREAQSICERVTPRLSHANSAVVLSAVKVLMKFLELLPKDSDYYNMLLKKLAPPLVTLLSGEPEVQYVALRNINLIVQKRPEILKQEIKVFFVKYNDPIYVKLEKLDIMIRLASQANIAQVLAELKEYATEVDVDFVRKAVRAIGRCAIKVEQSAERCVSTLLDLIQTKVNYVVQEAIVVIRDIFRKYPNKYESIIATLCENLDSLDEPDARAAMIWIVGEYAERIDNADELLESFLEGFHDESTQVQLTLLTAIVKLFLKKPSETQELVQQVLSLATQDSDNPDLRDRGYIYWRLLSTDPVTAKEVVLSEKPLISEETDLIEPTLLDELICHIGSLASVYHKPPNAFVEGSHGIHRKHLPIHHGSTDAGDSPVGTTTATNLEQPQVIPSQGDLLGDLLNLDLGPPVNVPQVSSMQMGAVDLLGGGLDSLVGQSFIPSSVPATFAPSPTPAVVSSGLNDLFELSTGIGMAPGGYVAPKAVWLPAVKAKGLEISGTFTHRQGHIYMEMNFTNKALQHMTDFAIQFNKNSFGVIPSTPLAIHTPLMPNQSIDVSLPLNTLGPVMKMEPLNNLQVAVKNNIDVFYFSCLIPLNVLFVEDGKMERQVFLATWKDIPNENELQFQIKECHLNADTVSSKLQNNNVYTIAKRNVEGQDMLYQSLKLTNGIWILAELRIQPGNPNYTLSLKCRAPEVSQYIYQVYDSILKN
Beta-2 adrenergic receptor (Homo sapiens), sequence (P07550 whole entry, looked up): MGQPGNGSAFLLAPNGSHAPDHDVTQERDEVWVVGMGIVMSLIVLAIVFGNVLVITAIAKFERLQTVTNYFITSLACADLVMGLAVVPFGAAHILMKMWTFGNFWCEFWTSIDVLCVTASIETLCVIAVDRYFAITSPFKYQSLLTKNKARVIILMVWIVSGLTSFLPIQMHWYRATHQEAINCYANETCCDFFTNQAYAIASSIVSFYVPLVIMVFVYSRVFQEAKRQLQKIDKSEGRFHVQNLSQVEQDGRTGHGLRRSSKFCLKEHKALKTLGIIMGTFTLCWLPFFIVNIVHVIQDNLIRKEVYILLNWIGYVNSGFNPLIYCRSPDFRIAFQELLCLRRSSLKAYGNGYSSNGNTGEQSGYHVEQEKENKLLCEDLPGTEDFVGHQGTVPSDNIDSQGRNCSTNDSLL
Beta-adrenergic receptor kinase 1 (Homo sapiens), sequence (P25098 whole entry, looked up): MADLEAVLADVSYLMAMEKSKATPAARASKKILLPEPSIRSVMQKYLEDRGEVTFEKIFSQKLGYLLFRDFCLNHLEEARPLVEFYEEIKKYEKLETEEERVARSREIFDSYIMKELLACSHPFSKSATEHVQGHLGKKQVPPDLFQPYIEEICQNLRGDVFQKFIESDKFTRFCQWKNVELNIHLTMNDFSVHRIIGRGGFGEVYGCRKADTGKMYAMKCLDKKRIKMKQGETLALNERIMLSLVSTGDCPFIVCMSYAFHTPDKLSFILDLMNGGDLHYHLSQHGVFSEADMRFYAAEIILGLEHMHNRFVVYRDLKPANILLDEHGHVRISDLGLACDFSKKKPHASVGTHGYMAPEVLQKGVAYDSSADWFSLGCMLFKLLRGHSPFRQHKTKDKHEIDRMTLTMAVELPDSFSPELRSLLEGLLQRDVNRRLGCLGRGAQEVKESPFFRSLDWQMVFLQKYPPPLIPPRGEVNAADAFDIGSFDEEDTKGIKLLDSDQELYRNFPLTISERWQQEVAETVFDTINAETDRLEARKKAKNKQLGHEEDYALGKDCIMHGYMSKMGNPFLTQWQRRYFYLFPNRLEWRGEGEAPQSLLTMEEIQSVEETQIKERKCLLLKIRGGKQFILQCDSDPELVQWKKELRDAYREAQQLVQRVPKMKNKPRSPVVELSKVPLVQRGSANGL
ATP-binding cassette sub-family B member 6 (Homo sapiens), sequence (Q9NP58 whole entry, looked up): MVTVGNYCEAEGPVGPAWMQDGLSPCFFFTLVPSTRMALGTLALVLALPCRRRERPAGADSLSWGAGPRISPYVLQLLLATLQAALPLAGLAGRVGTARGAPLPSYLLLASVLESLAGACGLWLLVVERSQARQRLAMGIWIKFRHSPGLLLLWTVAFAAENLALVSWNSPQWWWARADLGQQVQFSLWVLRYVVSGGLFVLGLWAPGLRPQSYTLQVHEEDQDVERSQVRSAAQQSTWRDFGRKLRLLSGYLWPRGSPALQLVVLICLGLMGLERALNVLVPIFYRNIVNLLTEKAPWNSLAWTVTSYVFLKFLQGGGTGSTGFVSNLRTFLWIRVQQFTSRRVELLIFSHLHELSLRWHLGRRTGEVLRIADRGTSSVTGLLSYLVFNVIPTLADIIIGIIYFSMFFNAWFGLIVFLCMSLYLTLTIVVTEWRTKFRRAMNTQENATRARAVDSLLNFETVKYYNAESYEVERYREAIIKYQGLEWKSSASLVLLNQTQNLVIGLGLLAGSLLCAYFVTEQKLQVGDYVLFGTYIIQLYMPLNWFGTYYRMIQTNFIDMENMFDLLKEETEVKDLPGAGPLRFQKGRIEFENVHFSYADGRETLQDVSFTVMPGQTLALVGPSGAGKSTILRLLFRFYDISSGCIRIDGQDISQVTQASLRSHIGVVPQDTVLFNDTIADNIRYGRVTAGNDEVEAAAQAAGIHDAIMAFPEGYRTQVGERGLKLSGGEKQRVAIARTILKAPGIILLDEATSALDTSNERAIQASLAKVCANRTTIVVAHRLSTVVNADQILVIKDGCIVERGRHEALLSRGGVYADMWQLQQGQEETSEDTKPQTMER

Take `COc1ccc(CCN=CC2=C(O)CC(C)(C)CC2=O)cc1`: the percent of DMSO control GFP in assay [1] was 109% (inactive). The GFP response vs DMSO was 106% (inactive) in [2] and 91.4% (inactive) in assay [4]. Besides, in [3], the percent response of DMSO control was 106% (inactive). The GFP response, % of DMSO in [5] is 102% (inactive). The molecule also registered a double positive events in [6] of 62.4%. For the same molecule, the vesicle binding response in assay [6] is 6690% (inactive). Also, the inhibition was -2.53% (inactive) in assay [7], -11.8% (inactive) in assay [11] and 3% (inactive) in assay [15]. The superoxide response (% of plate) in assay [8] is 91.4% (inactive). Moreover, in assay [9], the aptamer binding inhibition is -2% (inactive). Also, the response is -5.19% (inactive) in assay [10] and 2.74% (inactive) in assay [12]. Moreover, in [13], the binding (% of control) was 101% (inactive). Further, the efflux inhibition (fraction of control) in assay [14] is 0.02 (inactive). Also, in [16], the differentiation response is 1.22% (inactive).

For the molecule `COc1cc2c3c(c1)C(C)CC(C)(C)N3C(=O)C2=O` (stereo not given), in assay [1], the percent of DMSO control GFP is 92.4% (inactive). For the same molecule, the GFP response vs DMSO in assay [2] is 122% (inactive); in [4], 79.2% (inactive). The percent response of DMSO control in assay [3] was 110% (inactive). The GFP response, % of DMSO in assay [5] is 94.7% (inactive). This molecule yielded a double positive events in assay [6] of 58.1%. Besides, the vesicle binding response in assay [6] is 199% (inactive). Also, the figures for the inhibition in [7], in assay [11] and in [15] were 15.2% (inactive), 0.2% (inactive) and 12% (inactive), respectively. For the same molecule, the superoxide response (% of plate) in assay [8] was 99% (inactive). In assay [9], the aptamer binding inhibition is 89% (active). Moreover, the results for the response in assay [10] and in assay [12] were 2.87% (inactive) and 1.61% (inactive), respectively. Also, the binding (% of control) in [13] is 105% (inactive). The efflux inhibition (fraction of control) in [14] was 0.37 (inactive). For the same molecule, in [16], the differentiation response was 1.64% (inactive).

Consider `CCC(=O)c1ccc(OCc2ccc(C(=O)OC)cc2)cc1`, for which, in [1], the percent of DMSO control GFP is 104% (inactive). The GFP response vs DMSO in assay [2] is 104% (inactive); in assay [4] it was 112% (inactive). In assay [3], the percent response of DMSO control was 106% (inactive). Besides, the GFP response, % of DMSO in assay [5] was 98.6% (inactive). The double positive events in assay [6] worked out at 54.8%. Besides, in assay [6], the vesicle binding response is 127% (inactive). Besides, the figures for the inhibition in assay [7], in assay [11] and in assay [15] were 4.27% (inactive), 10.4% (inactive) and 10% (inactive), respectively. Besides, the superoxide response (% of plate) in assay [8] was 90.3% (inactive). In assay [9], the aptamer binding inhibition was -1% (inactive). Further, the values for the response in [10] and in [12] were 4.9% (inactive) and 23.8% (active), respectively. In addition, the binding (% of control) in assay [13] is 96.4% (inactive). In addition, the efflux inhibition (fraction of control) in assay [14] is -0.045 (inactive). Moreover, in assay [16], the differentiation response is -23.6% (inactive).

Regarding `CN1CCCN(C(c2ccccc2)c2ccc(Cl)cc2)CC1` (stereo not given), in assay [1], the percent of DMSO control GFP is 97.1% (inactive). Further, the GFP response vs DMSO was 102% (inactive) in [2] and 123% (inactive) in assay [4]. Further, in assay [3], the percent response of DMSO control is 103% (inactive). Moreover, the GFP response, % of DMSO in assay [5] is 120% (inactive). Moreover, in assay [6], the double positive events turned out to be 54.6%. Besides, the vesicle binding response in assay [6] was 171% (inactive). Also, the inhibition in assay [7] was 39.8% (inactive); in assay [11] it was -13.9% (inactive); in assay [15], 2% (inactive). Also, the superoxide response (% of plate) in assay [8] was 107% (inactive). In addition, in [9], the aptamer binding inhibition was -14% (inactive). Also, the response in [10] is 29.3% (inactive); in [12], -5.79% (inactive). Besides, in [13], the binding (% of control) was 107% (inactive). The efflux inhibition (fraction of control) in [14] is 0.04 (inactive). The differentiation response in [16] was -7.94% (inactive).

Consider `COc1ccc2oc(-c3ccco3)cc(=O)c2c1`, for which, in [1], the percent of DMSO control GFP is 103% (inactive). Moreover, the GFP response vs DMSO was 92.4% (inactive) in assay [2] and 88% (inactive) in assay [4]. The percent response of DMSO control in assay [3] is 100% (inactive). Also, the GFP response, % of DMSO in assay [5] is 83.7% (inactive). In addition, the double positive events in assay [6] came out at 59.1%. Further, the vesicle binding response in assay [6] was 23.9% (inactive). The inhibition in [7] was -8.9% (inactive); in assay [11], -28.7% (inactive); in assay [15], 8% (inactive). The superoxide response (% of plate) in assay [8] was 96.6% (inactive). Further, the aptamer binding inhibition in assay [9] is 3% (inactive). Also, the response in [10] is -0.39% (inactive); in assay [12], 2.89% (inactive). Moreover, in assay [13], the binding (% of control) is 100% (inactive). Moreover, the efflux inhibition (fraction of control) in [14] was -0.28 (inactive). Also, the differentiation response in assay [16] was -3.4% (inactive).

As a reminder, the inhibition is the change of the read-out against control, counted positive when it falls.
